Assay [1] has as its target Glucocorticoid receptor (Homo sapiens) (UniProt P04150). Put plainly: GR-GFP Redistribution (AID 450;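 active = compounds whose dose series gives a full or clear partial fitted curve of increased nuclear translocation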; note: potency is the fitted concentration of half-maximal effect). Conditions: U2OS GR-GFP nuclear translocation, laser cytometry, 2 h.
The target is the same in assay [2]. Put plainly: GR-EFC Redistribution (AID 451). Note: potency is the fitted concentration of half-maximal effect. Particulars: CHO-K1 GR-EFC translocation, beta-gal luminescence, 2 h. The essentials: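 Translocation of GR-ED fusion to nuclear EA restores b-gal, read by luminescence after 1 h room-temperature detection. Engineered CHO-K1 biosensor cells, 1,000/well, exposed 2 h at 37 C to titrations up to 46 uM final.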
The target in assay [3] is Mitogen-activated protein kinase 10 (Mus musculus) (UniProt Q61831). Put plainly: JNK3 AlphaScreen Assay (AID 530; active = well fitted curve in either direction with a large enough effect, not every such curve was filed as active;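 note: kinase came from lysate of stimulated human HepG2 cells; signal reports phosphorylation of biotinylated GST-cJun 1-79 at Ser73 with 10 µM ATP; % is set by controls: 0 for no effect and ±100 for the full control effect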). Particulars: JNK3 lysate, c-Jun phosphorylation; series mostly up to 57.1 µM. In short, it runs like this:
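Room-temperature AlphaScreen kinase assay; pre-activated HepG2 lysate as JNK3 source, biotin-GST-cJun(1-79) substrate, 10 uM ATP, compound 15 min preincubation.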
A general note: Bead proximity is the source of the signal in Alpha formats.

The target in assay [4] is 3',5'-cyclic-AMP phosphodiesterase 4B (Homo sapiens) (UniProt Q07343). Put plainly: qHTS Assay for Inhibitors of PDE-IV (AID 607; active = well fitted activation curve with a large enough effect in the main read-out, with a control signal flat, not every such curve was filed as active; note: % of control where 0% means no effect). Conditions: HEK293 ACTOne CNG channel cells, membrane potential fluorescence; series mostly up to 22.9 µM. In short, it runs like this:
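The readout is membrane depolarisation from a cAMP-sensing CNG channel, detected with a potential dye at ex 535/em 590. Cells were HEK293-derived (endogenous PDE-IV) at 1000 cells/well, titrated up to 22.9 uM final.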
(Quantitative high-throughput screening tests each substance at several concentrations.)

Assay [5] in a line: VSVG counterscreen qHTS to identify inhibitors of SARS-CoV-2 cell entry (AID 1645847). Note: potency is the fitted concentration of half-maximal effect; nearly all actives have a fitted effect of over 65% in size. Particulars: VSV-G pseudotyped particle entry, luciferase; series mostly up to 57.2 µM. In short, it runs like this: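 Entry of VSV-G pseudotyped particles into human ACE2-expressing HEK293 cells was measured by luciferase luminescence 48 h after infection, with compound added 1 h beforehand.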
A general note: Counterscreens check selectivity or assay interference.

A short description of assay [6]: Primary qHTS for Huh7 cytotoxicity: counterscreen for inhibitors of MERS-S pseudotyped particle cell entry (AID 1479147). Particulars: cell viability read-out; series mostly up to 57.1 µM.
Assay [7] in a line: Primary qHTS for Vero E6 cytotoxicity: counterscreen for inhibitors of SARS-S pseudo-typed particle cell entry (AID 1479150). Conditions: cell viability; series mostly up to 57.1 µM.
Assay [8] can be described thus: Primary qHTS for inhibitors of SARS-S pseudo-typed particle cell entry (AID 1479145). For activity change, negative = inhibition: % is set by controls: 0 for no effect and ±100 for the full control effect. Note: nearly all actives have a fitted effect of over 45% in size. Note: potency is the fitted concentration of half-maximal effect. Particulars: SARS-S pseudotyped particle cell entry, luciferase reporter; series mostly up to 57.1 µM.
For assay [9], the target named is Ubiquitin carboxyl-terminal hydrolase 1 (Homo sapiens) (UniProt O94782). Put plainly: Inhibitors of USP1/UAF1: Pilot qHTS (AID 504865; active = well fitted inhibition curve with a large enough effect;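 note: rhodamine fluorescence freed from ubiquitin-rhodamine substrate followed over time; top concentration of the series differs between compounds; % is set by controls: 0 for no effect and ±100 for the full control effect; nearly all actives have a fitted effect of over 35% in size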). Conditions: purified USP1/UAF1, Ub-rhodamine cleavage fluorescence; series mostly up to 114 µM. In short, it runs like this:
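Enzyme-free wells gave the negative control, while test wells held 1nM USP1/UAF1 preincubated with compound for 15 min at room temperature. Ub-Rho at 150nM final started the reaction, and fluorescence at 480/540 nm was recorded kinetically.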

Assay [10] addresses Luciferin 4-monooxygenase (Photinus pyralis) (UniProt P08659). Put plainly: Biochemical firefly luciferase enzyme assay for NPC (AID 624030; active = well fitted inhibition curve with a large enough effect;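 note: purified P. pyralis luciferase at 10 nM with luciferin and ATP substrate; 0% = DMSO and -100% = full luciferase inhibition by PTC124 control; nearly all actives have a fitted effect of over 70% in size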). Conditions: purified P. pyralis luciferase, luminescence, 5 min; series mostly up to 58.6 µM. In short, it runs like this: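 Direct inhibition of firefly luciferase enzyme (10 nM final, 50 mM Tris Acetate) assessed by luminescence within 5 minutes. Percent activity scaled between DMSO and PTC124 positive control, with concentration-effect curves classified by fit quality and response.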

The nature of assay [11]: qHTS profiling for inhibitors of Plasmodium falciparum proliferation (AID 504749; active = well fitted inhibition curve with a large enough effect;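 note: 0% = DMSO vehicle and full inhibition = artemisinin control; nearly all actives have a fitted effect of over 60% in size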). Conditions: P. falciparum in erythrocytes, SYBR Green DNA, 72 h, at 28.7 µM (top of the series). In short, it runs like this:
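Three-day growth assay of blood-stage parasites in erythrocytes (0.3% parasitemia, 2.5% hematocrit) at 37 C, 5% CO2, quantified by SYBR Green DNA staining after overnight detergent lysis.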

Molecules are shown by their SMILES. Unmarked numbers belong to inactive results. Results filed as inconclusive are left out. The source made the active and inactive calls. Unless noted, calls come from the whole dose curve. Some results are limits rather than exact numbers.

Glucocorticoid receptor (Homo sapiens), sequence (P04150 whole entry, looked up, the tested form may be a part): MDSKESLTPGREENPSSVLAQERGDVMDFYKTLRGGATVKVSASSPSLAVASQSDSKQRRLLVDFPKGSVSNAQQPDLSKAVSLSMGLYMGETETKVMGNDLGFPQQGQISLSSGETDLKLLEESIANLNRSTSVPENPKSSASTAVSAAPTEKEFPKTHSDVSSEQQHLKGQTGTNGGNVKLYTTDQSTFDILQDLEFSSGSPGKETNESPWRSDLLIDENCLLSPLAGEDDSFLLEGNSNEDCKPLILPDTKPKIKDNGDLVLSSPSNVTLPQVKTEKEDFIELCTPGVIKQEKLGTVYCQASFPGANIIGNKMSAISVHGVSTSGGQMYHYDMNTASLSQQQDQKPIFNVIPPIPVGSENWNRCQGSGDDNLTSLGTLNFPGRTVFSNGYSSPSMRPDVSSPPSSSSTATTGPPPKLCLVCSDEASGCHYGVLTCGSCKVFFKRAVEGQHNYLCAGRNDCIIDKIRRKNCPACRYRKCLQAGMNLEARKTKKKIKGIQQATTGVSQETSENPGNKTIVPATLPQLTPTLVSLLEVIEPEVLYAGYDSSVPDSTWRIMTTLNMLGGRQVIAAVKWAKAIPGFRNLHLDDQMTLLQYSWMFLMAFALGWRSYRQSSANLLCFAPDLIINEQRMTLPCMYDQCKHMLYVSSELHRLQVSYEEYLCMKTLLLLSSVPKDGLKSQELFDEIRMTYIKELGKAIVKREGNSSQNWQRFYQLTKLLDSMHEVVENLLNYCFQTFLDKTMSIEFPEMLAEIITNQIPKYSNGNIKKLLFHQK
Ubiquitin carboxyl-terminal hydrolase 1 (Homo sapiens), sequence (O94782 whole entry, looked up): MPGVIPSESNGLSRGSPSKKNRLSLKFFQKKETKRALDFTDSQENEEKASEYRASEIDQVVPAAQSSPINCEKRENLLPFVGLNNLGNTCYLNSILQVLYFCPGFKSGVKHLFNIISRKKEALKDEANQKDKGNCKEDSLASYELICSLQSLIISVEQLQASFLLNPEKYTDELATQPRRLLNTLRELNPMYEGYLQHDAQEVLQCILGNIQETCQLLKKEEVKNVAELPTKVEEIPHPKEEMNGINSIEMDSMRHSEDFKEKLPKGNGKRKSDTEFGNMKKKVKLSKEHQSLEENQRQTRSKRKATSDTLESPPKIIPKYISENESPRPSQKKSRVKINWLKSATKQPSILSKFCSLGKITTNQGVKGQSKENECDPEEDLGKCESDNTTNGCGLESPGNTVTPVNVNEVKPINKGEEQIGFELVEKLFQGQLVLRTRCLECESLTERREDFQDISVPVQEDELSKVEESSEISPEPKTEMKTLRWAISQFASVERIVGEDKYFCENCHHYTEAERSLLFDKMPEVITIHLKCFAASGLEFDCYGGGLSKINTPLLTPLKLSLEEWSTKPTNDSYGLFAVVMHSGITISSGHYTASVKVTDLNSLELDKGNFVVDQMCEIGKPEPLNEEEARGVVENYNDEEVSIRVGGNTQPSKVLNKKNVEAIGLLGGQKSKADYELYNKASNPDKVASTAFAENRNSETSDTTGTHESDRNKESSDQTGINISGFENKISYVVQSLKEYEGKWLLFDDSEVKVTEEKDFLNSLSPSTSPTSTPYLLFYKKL
3',5'-cyclic-AMP phosphodiesterase 4B (Homo sapiens), sequence (Q07343 whole entry, looked up): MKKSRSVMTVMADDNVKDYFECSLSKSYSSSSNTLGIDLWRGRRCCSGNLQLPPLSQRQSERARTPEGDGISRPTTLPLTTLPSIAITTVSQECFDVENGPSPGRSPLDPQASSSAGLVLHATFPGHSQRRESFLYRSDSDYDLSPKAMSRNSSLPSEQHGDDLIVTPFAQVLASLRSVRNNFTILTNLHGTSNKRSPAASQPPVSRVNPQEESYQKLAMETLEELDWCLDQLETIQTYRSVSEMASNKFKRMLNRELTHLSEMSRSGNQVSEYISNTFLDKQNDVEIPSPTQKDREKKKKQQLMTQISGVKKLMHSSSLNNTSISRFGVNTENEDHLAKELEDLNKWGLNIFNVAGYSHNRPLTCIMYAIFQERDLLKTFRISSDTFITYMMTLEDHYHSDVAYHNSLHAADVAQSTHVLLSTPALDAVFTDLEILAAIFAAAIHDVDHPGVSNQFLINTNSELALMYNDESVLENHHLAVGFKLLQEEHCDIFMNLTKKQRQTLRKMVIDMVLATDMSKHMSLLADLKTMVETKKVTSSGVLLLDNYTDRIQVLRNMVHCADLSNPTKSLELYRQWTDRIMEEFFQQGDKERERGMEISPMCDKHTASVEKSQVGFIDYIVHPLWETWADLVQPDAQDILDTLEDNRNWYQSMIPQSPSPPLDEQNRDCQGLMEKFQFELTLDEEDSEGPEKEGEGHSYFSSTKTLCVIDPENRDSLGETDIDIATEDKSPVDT
Luciferin 4-monooxygenase (Photinus pyralis), sequence (P08659 whole entry, looked up): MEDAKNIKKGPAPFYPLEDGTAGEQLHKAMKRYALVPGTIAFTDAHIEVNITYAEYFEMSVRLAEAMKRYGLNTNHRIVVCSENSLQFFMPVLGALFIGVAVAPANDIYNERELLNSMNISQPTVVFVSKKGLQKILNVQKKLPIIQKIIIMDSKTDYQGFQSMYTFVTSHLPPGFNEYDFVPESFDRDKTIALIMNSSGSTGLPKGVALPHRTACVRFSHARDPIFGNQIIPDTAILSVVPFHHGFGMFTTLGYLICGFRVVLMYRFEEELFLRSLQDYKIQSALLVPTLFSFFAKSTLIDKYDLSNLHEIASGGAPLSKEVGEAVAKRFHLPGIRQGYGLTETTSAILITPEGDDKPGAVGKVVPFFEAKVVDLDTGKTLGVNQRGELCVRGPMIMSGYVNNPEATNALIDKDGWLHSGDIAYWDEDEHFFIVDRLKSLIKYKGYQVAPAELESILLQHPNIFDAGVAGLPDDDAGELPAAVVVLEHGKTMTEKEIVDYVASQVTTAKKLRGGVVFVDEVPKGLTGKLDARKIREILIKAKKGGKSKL

Regarding `CN(C)[C@@H]1C(=O)C(C(N)=O)=C(O)[C@]2(O)C(=O)C3=C(O)c4c(O)cccc4[C@@](C)(O)[C@@H]3C[C@@H]12`, the Potency in [1] and in assay [2] was above 46 µM in each case. Moreover, the call in assay [3] was inactive. Besides, in assay [4], the Potency entry is “inactive”.

With `CC(C)(O)/C=C\C(=O)[C@](C)(O)[C@H]1[C@H](O)C[C@]2(C)[C@@H]3CC=C4[C@@H](C=C(O)C(=O)C4(C)C)[C@]3(C)C(=O)C[C@@]12C`, the Potency in [2] is above 9.22 µM. Also, the activity change, negative = inhibition in assay [3] is 2.97% [at 11.4 µM]. In addition, the Potency entry in [4] was “inactive”.

With `CO[C@H]1CCC(O[C@H]2C[C@H]([C@]3(C)CC[C@]4(C[C@H](O)[C@@H](C)[C@@H]([C@@H](C)/C=C(\C)C(=O)[C@H](C)C[C@H](C)C(=O)O)O4)O3)O[C@]3(O[C@@H]([C@H]4O[C@@](O)(CO)[C@H](C)C[C@@H]4C)C[C@@H]3C)[C@@H]2C)O[C@@H]1C` (stereo not given in full), the Potency in assay [5] was 607 nM (active).

`C/C=C(\C)C(=O)N[C@@H](c1ccccc1)[C@@H](O)C(=O)O[C@H]1C[C@@]2(O)[C@@H](OC(=O)c3ccccc3)[C@@H]3[C@]4(OC(C)=O)CO[C@@H]4C[C@H](O)[C@@]3(C)C(=O)[C@H](OC(C)=O)C(=C1C)C2(C)C`: the Potency in [5] was 108 nM (active).

With `CC(C)[C@]12O[C@H]1[C@@H]1O[C@@]13[C@@]1(C)CCC4=C(COC4=O)[C@@H]1C[C@@H]1O[C@@]13C2=O`, in [5], the Potency was 341 nM (active).

Regarding `C=C(C)[C@@H]1CCC(C)=C[C@H]1c1c(O)cc(CCCCC)cc1O`, the Potency result in [6] and in [7] was “inactive” each time. For the same compound, in assay [5], the Potency was 24100 nM (active).

As to `Cc1c(N)nc([C@H](CC(N)=O)NC[C@@H](N)C(N)=O)nc1C(=O)N[C@H](C(=O)N[C@@H](C)[C@H](O)[C@@H](C)C(=O)N[C@@H](C(=O)NCCc1nc(-c2nc(C(=O)NCCC[S+](C)C)cs2)cs1)[C@@H](C)O)C(O[C@H]1O[C@H](CO)[C@H](O)[C@@H](O)[C@H]1O[C@H]1O[C@H](CO)[C@@H](O)[C@H](OC(N)=O)[C@@H]1O)c1cnc[nH]1` (stereo not given in full), the Potency was 14.1 µM (active) in assay [8] and 34.1 nM (active) in assay [5]. For the same compound, the Potency result in assay [6] and in assay [7] was “inactive” throughout.

With `C/C1=C/C[C@@H](/C(C)=C/c2csc(C)n2)OC(=O)C[C@H](O)C(C)(C)C(=O)[C@H](C)[C@@H](O)[C@@H](C)CCC1`, in assay [5], the Potency was 60.7 nM (active).

Turning to `NC(Cc1cc(I)c(Oc2cc(I)c(O)c(I)c2)c(I)c1)C(=O)O` (stereo not given), the Potency result in [8], in assay [6] and in [7] was “inactive” each time.

Consider `CNC[C@@H]1CC[C@@H](N)[C@@H](O[C@H]2[C@H](O)[C@@H](O[C@H]3OC[C@](C)(O)[C@H](NC)[C@H]3O)[C@H](N)C[C@@H]2N)O1`, for which the Potency entry in assay [8], in [6] and in assay [7] was “inactive” throughout.

`Oc1ccc2c3c1O[C@H]1[C@@H](O)CC[C@@]4(O)C(C2)N(CC2CCC2)CCC314` (stereo not given in full): the Potency entry in [9] and in [10] was “inactive” each time. For the same compound, the activity, negative = inhibition in assay [11] (parasite line A) was 12%; in assay [11] (parasite line B), 0.575%.

Take `C[C@H]1C2Cc3ccc(O)cc3[C@]1(C)CCN2CC1CC1`: the Potency entry in [9] and in assay [10] was “inactive” throughout.

Source of the values: PubChem BioAssay (NCATS).
